Compounds with a hit are over-represented: about 5.7% of the library has one in this group of screens.
TGFb SMAD3 inh – inhibitors of TGF-b signaling | HepG2 CAGA-GFP TGF-b/SMAD3 reporter, GFP fluorescence, 18 h; TGF-beta stimulated, 500 pg/mL final | Potency, µM (highest dose often 46.1 µM), inactives show at the top dose activity, negative = inhibition, usual class: inhibitors | hit rate 1.2% among 410,000 | AID 588855; further: potency means the concentration at half of the fitted maximal effect; on the % scale 0 is the no-effect control and ±100 the full control effect; nearly all actives have a fitted effect of over 65% in size
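First, reporter cells (HEPG2 CAGA-GFP) rested 2 h at 37 degrees C. Next, compounds were pinned in and TGF-beta added to 500 pg/mL final. After 18 h, GFP was imaged per cell and summed per well.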
ATXN viability – reduces viability in counter-screen for ATXN expression inhibitors | AID 651635 | Potency, µM (top dose mostly 56.7 µM), most hits filed as cytotoxic | hit rate 0.49% among 400,000 | S2 cells (HEK-293 line with an ATXN2-luciferase reporter) viability, CellTiter-Fluor protease fluorescence, 24 h; further: potency means the concentration at half of the fitted maximal effect; nearly all actives have a fitted effect of over 40% in size
HepG2 viability – HepG2 cytotoxicity, counter-screen for TGF-b inhibitors; Potency, µM (series often up to 46.1 µM), without a hit: top-dose activity change, negative = cytotoxicity, actives largely listed as cytotoxic; HepG2 CAGA-GFP viability, ATP luminescence, 18 h; AID 588856; hit rate 0.76% among 410,000; further: potency means the concentration at half of the fitted maximal effect
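HepG2 CAGA-GFP cells (1000/well, DMEM with 1% FBS) received compound, then TGF-beta at 500 pg/mL final, and were incubated 18 hours at 37 degrees C. Viability was read by CellTiter-Glo luminescence. Media-only wells were set as complete cell-killing and DMSO as no toxicity.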
IL-1B inflam inh – inflammasome signaling inhibition, IL-1 beta readout; THP-1 LPS/ATP IL-1B secretion, AlphaLISA, 16 h; active compounds read low; hit rate 4.7% among 360,000; activity change, % at 57.5 µM; in the data active means activity change below about -50%; inconclusive means mostly about -30% to -49%; further: on the % scale 0 is the no-effect control and ±100 the full control effect
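Secreted IL-1B measured by AlphaLISA bead assay after 16 h compound exposure of THP-1 cells; compounds (final up to 57.5 uM) added 1 h before LPS (250 ng/mL) and ATP (1.25 mM) stimulation; lower signal means less secretion.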
ATXN2 expr inh – ATXN2 expression inhibition. HEK-293 ATXN2-luciferase reporter, luminescence, 24 h. Potency, µM (highest dose often 57 µM), inactives show at the top dose activity change, negative = inhibition, usual class: inhibitors. hit rate 0.72% among 360,000. AID 1745845; further: potency means the concentration at half of the fitted maximal effect; on the % scale 0 is the no-effect control and ±100 the full control effect; nearly all actives have a fitted effect of over 55% in size
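ATXN2-luciferase reporter cells (luciferase flanked by upstream and downstream ATXN2 gene portions) were treated 24 h at 37 °C with compounds at up to 57 uM. SteadyGlo luminescence gave expression; GF-AFC fluorescence gave viability.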
* hit, by the source's call; ! = a repeat was not active. Unless noted, the call rests on the fitted dose curve; in most records, active means well fitted curve in the direction sought with a large enough effect; inconclusive means small, poorly fitted or top-dose-only effect, or another doubt; inactive means no such curve, though single readings can be large; an effect the other way counts as inactive or inconclusive.

Results for Cc1cccc(CN2C[C@H](Sc3ccccn3)C[C@H]2C(=O)Nc2ccc3sc(C)nc3c2)c1 ?
ATXN viability: inactive

What do the screens show for `O=C(Nc1nnc(-c2cccs2)o1)c1cccc(C(F)(F)F)c1`?
TGFb SMAD3 inh: inconclusive; ATXN viability: inconclusive; HepG2 viability: -18%; IL-1B inflam inh: 73; ATXN2 expr inh: 16µM*

What do the screens show for `O=C(C1CCC1)N1CCN(c2ccnc3cc(Cl)ccc23)CC1`?
TGFb SMAD3 inh: -11%; ATXN viability: inconclusive; HepG2 viability: -25%; IL-1B inflam inh: inconclusive

Results for Cc1ccc(-c2ccc(CN3C(CC(C)C)C(=O)N(Cc4cn(CCC5OCCO5)nn4)CCS3(=O)=O)cc2)cc1 (stereo unspecified) ?
TGFb SMAD3 inh: 22µM*; ATXN viability: 35µM*; HepG2 viability: 11µM*; IL-1B inflam inh: -21; ATXN2 expr inh: 25µM*

What do the screens show for `CCS(=O)(=O)c1cccc(-c2cc(C(=O)NC3CCN(C)CC3)c(C)c3[nH]c4ncc(C)cc4c23)c1`?
ATXN2 expr inh: 1.9µM*

How did CCOc1ccc(Nc2nc(NCC3CCCO3)c3ccccc3n2)cc1 (stereo unspecified) do in these assays?
TGFb SMAD3 inh: 11µM*; ATXN viability: inconclusive; HepG2 viability: -51%; IL-1B inflam inh: -98*; ATXN2 expr inh: inconclusive

What do the screens show for `COc1cc2c(cc1OC)CN(c1nc(-c3cccnc3)nc3ccccc13)CC2`?
TGFb SMAD3 inh: inconclusive; ATXN viability: inconclusive; HepG2 viability: -39%; IL-1B inflam inh: -104*; ATXN2 expr inh: inconclusive

What do the screens show for `Cc1c(C)c2c(c(C)c1OC(=O)CCC(=O)OCCO)CC[C@@](C)(CCC[C@H](C)CCC[C@H](C)CCCC(C)C)O2`?
ATXN viability: inconclusive; ATXN2 expr inh: -12%

How did CCCCN1C(=O)C(O)(c2c[nH]c3ccccc23)c2cc(Br)ccc21 (stereo unspecified) do in these assays?
TGFb SMAD3 inh: inconclusive; ATXN viability: inactive; HepG2 viability: -95%; ATXN2 expr inh: inconclusive

Results for Oc1ccccc1C1Nc2cccc3cccc(c23)N1 ?
TGFb SMAD3 inh: 0%; ATXN viability: inactive; HepG2 viability: -1%; IL-1B inflam inh: 10; ATXN2 expr inh: -8%

How did Cc1ccsc1CN(C(=O)c1ccc(OCC(C)C)cc1)C1CCS(=O)(=O)C1 (stereo unspecified) do in these assays?
HepG2 viability: -19%

Results for NCCOc1ccccc1Cc1ccccc1 ?
TGFb SMAD3 inh: 9%; ATXN viability: inactive; HepG2 viability: -19%; IL-1B inflam inh: -62*; ATXN2 expr inh: -21%

Results for O=c1cc(-c2ccccc2)n2c(SCc3ccc(Br)cc3)nnc2[nH]1 ?
TGFb SMAD3 inh: -9%; HepG2 viability: -9%

Results for CN(CC(=O)NC(=O)NCc1ccccc1)CC(=O)Nc1ccc(Cl)c(C(F)(F)F)c1 ?
TGFb SMAD3 inh: inconclusive; ATXN viability: inactive; HepG2 viability: -11%; IL-1B inflam inh: -89*; ATXN2 expr inh: -17%

How did CCS(=O)(=O)N1CCc2cc(C(=O)Nc3ccc(OC)cc3OC)ccc21 do in these assays?
TGFb SMAD3 inh: 2%; ATXN viability: inactive; HepG2 viability: -16%; ATXN2 expr inh: -2%

What do the screens show for `O=c1[nH]c(C2CCN(S(=O)(=O)c3ccc(C(F)(F)F)cc3)CC2)nc2c1nnn2Cc1ccc(F)cc1`?
TGFb SMAD3 inh: inconclusive; ATXN viability: inactive; HepG2 viability: 10%; IL-1B inflam inh: -57*; ATXN2 expr inh: -38%

What do the screens show for `COc1ccccc1NC(=O)Cn1c(=O)n(Cc2ccc3c(c2)OCO3)c(=O)c2oc3ccccc3c21`?
TGFb SMAD3 inh: 4%; HepG2 viability: 0%

What do the screens show for `COc1ccc(C(CCNCc2ccc(OC(C)C)cc2)c2ccccc2OC)cc1` (stereo unspecified)?
TGFb SMAD3 inh: 14µM*; ATXN viability: 14µM*; HepG2 viability: 11µM*; IL-1B inflam inh: -89*

How did CC1C(=O)N(Cc2cn(Cc3ccco3)nn2)CCS(=O)(=O)N1Cc1ccc(-c2ccccc2C(F)(F)F)cc1 (stereo unspecified) do in these assays?
TGFb SMAD3 inh: inconclusive; ATXN viability: inconclusive; HepG2 viability: -7%; IL-1B inflam inh: -60*; ATXN2 expr inh: inconclusive

How did CSc1nnc(CCNC(=O)c2ccc(-c3cccc(F)c3)cc2)n1-c1ccc(F)cc1 do in these assays?
ATXN viability: inactive

How did O=C(CC1C(=O)NCCN1C(=O)Nc1ccc(Cl)cc1)Nc1ccc(F)cc1 (stereo unspecified) do in these assays?
TGFb SMAD3 inh: inconclusive; ATXN viability: inactive; HepG2 viability: -37%; IL-1B inflam inh: -64*; ATXN2 expr inh: inconclusive

What do the screens show for `CC(C)c1ccc(CC(=O)N2CCC2(C)C(=O)NCc2cccc3ccccc23)cc1` (stereo unspecified)?
TGFb SMAD3 inh: -15%; ATXN viability: inactive; HepG2 viability: -22%; IL-1B inflam inh: -19; ATXN2 expr inh: -26%

Results for CCCCCCCCCCCCCCCC[N+](C)(C)CCN(Cc1ccc(OC)cc1)c1ncccn1 ?
TGFb SMAD3 inh: inconclusive; ATXN viability: 25µM*!; HepG2 viability: 10µM*; IL-1B inflam inh: 32; ATXN2 expr inh: 35µM*!

What do the screens show for `CCCCCCCCC1=NCCc2c1[nH]c1ccccc21`?
TGFb SMAD3 inh: inconclusive; ATXN viability: inactive; HepG2 viability: 16µM*; IL-1B inflam inh: -94*; ATXN2 expr inh: -34%

How did O=C(CS)Nc1ccc2ccccc2c1 do in these assays?
TGFb SMAD3 inh: -12%; ATXN viability: inactive; HepG2 viability: -3%; IL-1B inflam inh: -95*; ATXN2 expr inh: -19%

What do the screens show for `CC(OC(=O)c1ccc(Cl)c([N+](=O)[O-])c1)C(=O)N1CCN(Cc2ccccc2)CC1` (stereo unspecified)?
TGFb SMAD3 inh: inconclusive; ATXN viability: inactive; HepG2 viability: -31%; IL-1B inflam inh: -96*

What do the screens show for `CCCCCC1(C(=O)OCC)CC(CSC(=N)N)OC1=O` (stereo unspecified)?
TGFb SMAD3 inh: 13µM*; ATXN viability: inactive; HepG2 viability: -73%; IL-1B inflam inh: -23; ATXN2 expr inh: 0%

What do the screens show for `Cn1c(=O)c(-c2c(Cl)cccc2Cl)cc2cnc(Nc3cccc(C(=O)O)c3)nc21`?
ATXN2 expr inh: 51%

How did CC1CCC(NC(=O)C(Cc2ccccc2)n2cccc2)CC1 (stereo unspecified) do in these assays?
TGFb SMAD3 inh: -15%; ATXN viability: inactive; HepG2 viability: -16%; IL-1B inflam inh: -26; ATXN2 expr inh: 1%

What do the screens show for `Brc1cc2c(cc1Br)OCCOCCOCCOCCO2`?
TGFb SMAD3 inh: -17%; ATXN viability: inactive; HepG2 viability: -1%; IL-1B inflam inh: 0; ATXN2 expr inh: -18%
